Consider 1 compound from ChEMBL document CHEMBL1961873, “Compounds: GSK PKIS; Assays: Nanosyn kinase panel” (2012).

What is called inhibition is the relative decrease from the control value, in per cent.

Assay [1] deals with Sphingosine kinase 1 (Homo sapiens) (UniProt Q9NYA1). The conditions noted are these: at 1 µM.
For assay [2], the target named is T1, Sphingosine kinase 2 (Homo sapiens) (UniProt Q9NRA0).
T1 sequence (whole entry): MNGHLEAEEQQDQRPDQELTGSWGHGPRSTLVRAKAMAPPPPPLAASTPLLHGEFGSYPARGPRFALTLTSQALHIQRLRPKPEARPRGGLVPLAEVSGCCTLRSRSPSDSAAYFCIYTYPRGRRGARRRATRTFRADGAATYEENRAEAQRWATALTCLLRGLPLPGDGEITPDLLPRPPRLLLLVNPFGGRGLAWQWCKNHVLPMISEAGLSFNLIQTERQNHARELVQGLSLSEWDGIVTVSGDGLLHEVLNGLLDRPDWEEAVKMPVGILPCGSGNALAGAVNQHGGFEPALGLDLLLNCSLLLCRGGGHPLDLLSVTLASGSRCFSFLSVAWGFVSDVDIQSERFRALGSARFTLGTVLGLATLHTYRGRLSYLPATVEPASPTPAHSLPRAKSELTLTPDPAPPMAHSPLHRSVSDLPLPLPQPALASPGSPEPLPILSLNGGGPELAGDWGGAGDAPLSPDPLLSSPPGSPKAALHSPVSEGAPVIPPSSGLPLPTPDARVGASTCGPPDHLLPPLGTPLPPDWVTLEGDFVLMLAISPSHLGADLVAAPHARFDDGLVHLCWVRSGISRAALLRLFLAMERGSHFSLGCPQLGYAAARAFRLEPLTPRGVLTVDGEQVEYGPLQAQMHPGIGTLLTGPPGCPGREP
The conditions noted are these: at 0.1 µM.

The target in assay [3] is T1, Sphingosine kinase 2 (Homo sapiens). The conditions noted are these: at 1 µM.
For assay [4], the target named is Casein kinase II subunit alpha (Homo sapiens) (UniProt P68400). The conditions noted are these: at 0.1 µM.
Sequence of Casein kinase II subunit alpha (Homo sapiens) (P68400 whole entry, looked up): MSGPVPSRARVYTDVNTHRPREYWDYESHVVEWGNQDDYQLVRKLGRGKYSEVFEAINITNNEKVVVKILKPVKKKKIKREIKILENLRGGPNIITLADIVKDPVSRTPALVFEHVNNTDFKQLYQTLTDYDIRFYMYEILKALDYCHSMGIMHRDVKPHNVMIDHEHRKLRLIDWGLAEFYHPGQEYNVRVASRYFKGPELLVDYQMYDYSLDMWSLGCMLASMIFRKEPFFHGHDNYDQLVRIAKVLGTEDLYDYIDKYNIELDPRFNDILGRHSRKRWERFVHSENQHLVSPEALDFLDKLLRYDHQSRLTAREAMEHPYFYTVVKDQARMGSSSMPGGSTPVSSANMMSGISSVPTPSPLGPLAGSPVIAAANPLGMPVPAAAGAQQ
Assay [5] shares this target. The conditions noted are these: at 1 µM.
In assay [6] the target is T2, Inhibitor of nuclear factor kappa-B kinase subunit alpha (Homo sapiens) (UniProt O15111).
T2 sequence (whole entry): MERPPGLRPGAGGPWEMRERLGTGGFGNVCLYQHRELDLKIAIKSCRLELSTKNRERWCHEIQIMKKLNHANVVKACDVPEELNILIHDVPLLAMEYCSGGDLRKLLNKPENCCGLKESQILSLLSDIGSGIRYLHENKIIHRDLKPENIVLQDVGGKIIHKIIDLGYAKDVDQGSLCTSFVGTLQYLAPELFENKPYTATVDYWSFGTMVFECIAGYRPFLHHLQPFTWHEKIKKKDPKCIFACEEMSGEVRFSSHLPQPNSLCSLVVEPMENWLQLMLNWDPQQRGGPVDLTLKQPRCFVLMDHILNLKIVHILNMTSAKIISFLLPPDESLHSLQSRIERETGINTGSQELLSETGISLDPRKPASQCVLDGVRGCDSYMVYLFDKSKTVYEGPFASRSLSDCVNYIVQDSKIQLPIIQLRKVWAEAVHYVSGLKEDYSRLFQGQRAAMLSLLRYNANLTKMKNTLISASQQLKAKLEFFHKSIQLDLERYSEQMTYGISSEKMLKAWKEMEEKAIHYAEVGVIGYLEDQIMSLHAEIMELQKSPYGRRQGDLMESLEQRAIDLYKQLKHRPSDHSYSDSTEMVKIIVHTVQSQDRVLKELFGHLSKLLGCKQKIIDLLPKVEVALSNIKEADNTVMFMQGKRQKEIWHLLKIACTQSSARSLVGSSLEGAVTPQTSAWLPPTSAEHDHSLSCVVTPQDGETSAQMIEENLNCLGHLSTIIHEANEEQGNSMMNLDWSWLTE
The conditions noted are these: at 0.1 µM.

In assay [7] the target is T2, Inhibitor of nuclear factor kappa-B kinase subunit alpha (Homo sapiens). The conditions noted are these: at 1 µM.
Assay [8] addresses T3, Inhibitor of nuclear factor kappa-B kinase subunit beta (Homo sapiens) (UniProt O14920).
T3 sequence (whole entry): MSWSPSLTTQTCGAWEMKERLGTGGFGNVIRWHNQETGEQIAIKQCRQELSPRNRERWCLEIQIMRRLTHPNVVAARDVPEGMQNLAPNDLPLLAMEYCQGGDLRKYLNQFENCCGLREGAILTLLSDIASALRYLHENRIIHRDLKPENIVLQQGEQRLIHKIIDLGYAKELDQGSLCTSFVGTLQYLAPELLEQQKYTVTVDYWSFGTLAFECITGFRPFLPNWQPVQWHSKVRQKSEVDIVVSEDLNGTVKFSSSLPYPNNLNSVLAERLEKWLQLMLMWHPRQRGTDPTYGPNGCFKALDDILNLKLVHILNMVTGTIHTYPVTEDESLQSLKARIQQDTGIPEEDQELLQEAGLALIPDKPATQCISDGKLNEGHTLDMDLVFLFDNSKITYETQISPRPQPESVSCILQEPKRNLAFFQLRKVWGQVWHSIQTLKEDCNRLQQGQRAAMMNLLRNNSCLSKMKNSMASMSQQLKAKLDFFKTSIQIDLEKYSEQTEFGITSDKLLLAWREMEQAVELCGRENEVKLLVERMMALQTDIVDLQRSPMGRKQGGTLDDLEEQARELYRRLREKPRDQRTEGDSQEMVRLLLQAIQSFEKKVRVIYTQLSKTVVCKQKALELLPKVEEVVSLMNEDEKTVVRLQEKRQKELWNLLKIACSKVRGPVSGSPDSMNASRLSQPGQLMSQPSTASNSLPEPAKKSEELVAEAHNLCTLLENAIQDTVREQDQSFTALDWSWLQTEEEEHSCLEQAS
The conditions noted are these: at 0.1 µM.

Assay [9] concerns the target T3, Inhibitor of nuclear factor kappa-B kinase subunit beta (Homo sapiens). The conditions noted are these: at 1 µM.
In assay [10] the target is T4, Inhibitor of nuclear factor kappa-B kinase subunit epsilon (Homo sapiens) (UniProt Q14164).
T4 sequence (whole entry): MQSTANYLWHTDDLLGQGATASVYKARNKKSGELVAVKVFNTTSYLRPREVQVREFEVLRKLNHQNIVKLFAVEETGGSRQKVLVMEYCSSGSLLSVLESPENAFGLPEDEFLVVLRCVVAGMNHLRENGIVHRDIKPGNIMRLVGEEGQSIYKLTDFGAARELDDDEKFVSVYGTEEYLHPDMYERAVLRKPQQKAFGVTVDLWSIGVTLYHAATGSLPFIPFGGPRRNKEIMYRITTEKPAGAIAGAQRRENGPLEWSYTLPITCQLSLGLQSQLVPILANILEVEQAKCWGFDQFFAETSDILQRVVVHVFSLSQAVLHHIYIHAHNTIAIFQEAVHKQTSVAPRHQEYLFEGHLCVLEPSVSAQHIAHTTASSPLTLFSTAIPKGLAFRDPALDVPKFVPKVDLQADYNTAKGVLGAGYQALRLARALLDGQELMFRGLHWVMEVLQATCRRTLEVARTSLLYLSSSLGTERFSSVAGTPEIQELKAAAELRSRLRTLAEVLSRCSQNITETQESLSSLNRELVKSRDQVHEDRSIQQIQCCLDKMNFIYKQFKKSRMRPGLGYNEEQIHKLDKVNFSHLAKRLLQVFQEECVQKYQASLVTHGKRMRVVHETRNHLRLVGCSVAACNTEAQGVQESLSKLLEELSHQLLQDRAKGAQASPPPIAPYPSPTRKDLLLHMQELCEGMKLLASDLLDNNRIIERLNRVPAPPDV
The conditions noted are these: at 0.1 µM.

The target of assay [11] is T4, Inhibitor of nuclear factor kappa-B kinase subunit epsilon (Homo sapiens). The conditions noted are these: at 1 µM.
The target in assay [12] is T5, Serine/threonine-protein kinase Nek1 (Homo sapiens) (UniProt Q96PY6).
T5 sequence (whole entry): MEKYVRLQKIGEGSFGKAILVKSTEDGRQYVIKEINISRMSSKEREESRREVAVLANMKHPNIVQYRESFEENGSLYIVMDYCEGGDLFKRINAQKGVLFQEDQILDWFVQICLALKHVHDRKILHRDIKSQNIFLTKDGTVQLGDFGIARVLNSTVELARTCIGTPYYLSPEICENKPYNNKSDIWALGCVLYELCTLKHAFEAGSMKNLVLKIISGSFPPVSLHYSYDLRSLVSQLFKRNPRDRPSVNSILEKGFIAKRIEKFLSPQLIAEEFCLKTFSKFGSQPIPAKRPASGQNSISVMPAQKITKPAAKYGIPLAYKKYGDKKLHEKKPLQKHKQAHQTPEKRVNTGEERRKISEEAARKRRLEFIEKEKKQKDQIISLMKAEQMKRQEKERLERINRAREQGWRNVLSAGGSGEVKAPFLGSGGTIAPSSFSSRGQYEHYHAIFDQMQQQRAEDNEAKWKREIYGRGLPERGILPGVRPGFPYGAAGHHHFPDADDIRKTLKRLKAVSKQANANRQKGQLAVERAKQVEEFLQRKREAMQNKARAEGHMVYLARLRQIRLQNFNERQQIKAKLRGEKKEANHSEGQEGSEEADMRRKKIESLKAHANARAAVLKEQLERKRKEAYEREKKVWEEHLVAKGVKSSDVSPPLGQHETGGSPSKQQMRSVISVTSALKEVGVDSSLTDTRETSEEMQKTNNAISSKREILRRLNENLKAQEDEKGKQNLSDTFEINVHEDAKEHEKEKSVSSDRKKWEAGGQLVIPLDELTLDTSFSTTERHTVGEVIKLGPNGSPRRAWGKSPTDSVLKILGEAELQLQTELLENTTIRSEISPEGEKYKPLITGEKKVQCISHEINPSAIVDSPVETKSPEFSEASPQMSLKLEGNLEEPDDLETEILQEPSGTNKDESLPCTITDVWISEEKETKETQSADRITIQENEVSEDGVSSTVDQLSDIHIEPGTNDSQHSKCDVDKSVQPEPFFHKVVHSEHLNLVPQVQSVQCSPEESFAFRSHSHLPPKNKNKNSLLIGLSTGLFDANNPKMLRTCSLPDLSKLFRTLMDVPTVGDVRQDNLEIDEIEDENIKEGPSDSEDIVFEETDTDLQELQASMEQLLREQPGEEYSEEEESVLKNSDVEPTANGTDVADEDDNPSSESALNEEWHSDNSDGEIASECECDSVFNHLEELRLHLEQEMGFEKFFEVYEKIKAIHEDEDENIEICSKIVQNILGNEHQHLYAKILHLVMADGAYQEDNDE
The conditions noted are these: at 0.1 µM.

Assay [13] addresses T5, Serine/threonine-protein kinase Nek1 (Homo sapiens). The conditions noted are these: at 1 µM.
Assay [14] concerns the target T6, Serine/threonine-protein kinase Nek2 (Homo sapiens) (UniProt P51955).
T6 sequence (whole entry): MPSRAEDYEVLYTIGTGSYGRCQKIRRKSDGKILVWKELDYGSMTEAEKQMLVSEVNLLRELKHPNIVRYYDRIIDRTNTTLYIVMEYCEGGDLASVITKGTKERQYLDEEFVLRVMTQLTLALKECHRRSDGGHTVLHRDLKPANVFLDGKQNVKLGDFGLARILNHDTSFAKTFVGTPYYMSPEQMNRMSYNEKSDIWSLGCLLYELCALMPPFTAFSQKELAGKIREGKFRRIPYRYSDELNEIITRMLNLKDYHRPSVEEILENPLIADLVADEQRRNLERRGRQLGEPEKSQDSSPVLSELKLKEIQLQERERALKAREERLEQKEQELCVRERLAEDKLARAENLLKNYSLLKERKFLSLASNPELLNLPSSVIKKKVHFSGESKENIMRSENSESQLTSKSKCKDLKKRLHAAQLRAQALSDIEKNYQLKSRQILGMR
The conditions noted are these: at 0.1 µM.

In assay [15] the target is T6, Serine/threonine-protein kinase Nek2 (Homo sapiens). The conditions noted are these: at 1 µM.
In assay [16] the target is Serine/threonine-protein kinase Nek6 (Homo sapiens) (UniProt Q9HC98). The conditions noted are these: at 0.1 µM.
Sequence of Serine/threonine-protein kinase Nek6 (Homo sapiens) (Q9HC98 whole entry): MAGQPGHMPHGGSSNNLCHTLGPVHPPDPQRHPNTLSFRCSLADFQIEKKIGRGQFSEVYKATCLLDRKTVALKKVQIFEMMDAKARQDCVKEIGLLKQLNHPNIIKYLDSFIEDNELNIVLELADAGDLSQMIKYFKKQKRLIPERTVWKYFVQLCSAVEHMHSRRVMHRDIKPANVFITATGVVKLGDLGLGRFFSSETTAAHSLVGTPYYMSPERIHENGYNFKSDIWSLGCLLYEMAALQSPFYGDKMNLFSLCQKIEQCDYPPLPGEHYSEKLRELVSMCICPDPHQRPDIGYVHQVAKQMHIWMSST
Assay [17] shares this target. The conditions noted are these: at 1 µM.
Assay [18] concerns the target Serine/threonine-protein kinase Nek7 (Homo sapiens) (UniProt Q8TDX7). The conditions noted are these: at 0.1 µM.
Assay [19] has the same target. The conditions noted are these: at 1 µM.
In assay [20] the target is T7, Serine/threonine-protein kinase Nek9 (Homo sapiens) (UniProt Q8TD19).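 Note: reported value is the mean percent inhibition of NEK9.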
T7 sequence (whole entry): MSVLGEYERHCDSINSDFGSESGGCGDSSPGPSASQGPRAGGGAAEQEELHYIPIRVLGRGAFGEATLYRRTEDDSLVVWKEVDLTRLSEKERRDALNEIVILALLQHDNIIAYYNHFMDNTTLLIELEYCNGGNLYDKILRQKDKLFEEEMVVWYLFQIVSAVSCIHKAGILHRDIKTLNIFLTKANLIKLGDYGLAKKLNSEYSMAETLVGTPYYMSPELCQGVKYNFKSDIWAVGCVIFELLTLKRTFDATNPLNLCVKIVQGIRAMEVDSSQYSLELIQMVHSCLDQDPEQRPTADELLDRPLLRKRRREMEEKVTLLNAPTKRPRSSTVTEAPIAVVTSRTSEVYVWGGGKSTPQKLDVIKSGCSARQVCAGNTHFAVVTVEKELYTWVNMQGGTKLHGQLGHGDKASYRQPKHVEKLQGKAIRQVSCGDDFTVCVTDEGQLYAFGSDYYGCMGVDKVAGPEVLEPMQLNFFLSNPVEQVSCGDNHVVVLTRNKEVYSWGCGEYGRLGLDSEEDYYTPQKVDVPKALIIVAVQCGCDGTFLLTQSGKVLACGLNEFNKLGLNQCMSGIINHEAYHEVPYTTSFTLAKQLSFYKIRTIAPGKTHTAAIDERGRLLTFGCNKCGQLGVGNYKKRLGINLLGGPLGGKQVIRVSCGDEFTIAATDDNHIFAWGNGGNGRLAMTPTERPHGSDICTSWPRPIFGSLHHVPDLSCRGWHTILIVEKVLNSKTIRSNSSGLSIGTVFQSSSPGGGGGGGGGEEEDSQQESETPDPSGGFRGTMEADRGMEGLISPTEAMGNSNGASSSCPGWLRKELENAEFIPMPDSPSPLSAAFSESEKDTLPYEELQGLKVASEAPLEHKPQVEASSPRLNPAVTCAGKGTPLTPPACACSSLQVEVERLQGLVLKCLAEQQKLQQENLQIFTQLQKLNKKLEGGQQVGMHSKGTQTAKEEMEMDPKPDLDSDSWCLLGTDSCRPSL
The conditions noted are these: at 0.1 µM.

Sequence of Serine/threonine-protein kinase Nek7 (Homo sapiens) (Q8TDX7 whole entry, looked up): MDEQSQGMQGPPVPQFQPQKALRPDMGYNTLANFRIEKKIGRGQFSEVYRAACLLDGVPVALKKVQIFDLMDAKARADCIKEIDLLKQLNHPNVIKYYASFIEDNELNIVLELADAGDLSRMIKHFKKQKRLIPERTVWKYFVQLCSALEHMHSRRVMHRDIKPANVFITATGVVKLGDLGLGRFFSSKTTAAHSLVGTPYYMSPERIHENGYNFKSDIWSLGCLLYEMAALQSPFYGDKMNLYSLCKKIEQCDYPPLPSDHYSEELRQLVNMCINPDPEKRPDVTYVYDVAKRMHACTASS
Sequence of Sphingosine kinase 1 (Homo sapiens) (Q9NYA1 whole entry): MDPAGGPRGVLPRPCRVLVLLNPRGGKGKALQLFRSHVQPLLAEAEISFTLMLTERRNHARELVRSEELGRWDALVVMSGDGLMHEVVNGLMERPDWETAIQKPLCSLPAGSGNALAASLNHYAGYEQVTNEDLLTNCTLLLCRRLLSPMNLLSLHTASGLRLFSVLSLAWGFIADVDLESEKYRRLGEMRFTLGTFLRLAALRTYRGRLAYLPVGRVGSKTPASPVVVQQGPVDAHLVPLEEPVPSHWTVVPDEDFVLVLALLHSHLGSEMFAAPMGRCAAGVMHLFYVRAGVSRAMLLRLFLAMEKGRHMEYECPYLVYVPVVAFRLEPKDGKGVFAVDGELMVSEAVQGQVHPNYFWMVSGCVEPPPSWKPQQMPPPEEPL

`CNC(=O)c1cncc(/C=C/c2c(C)cccc2C)c1`: the inhibition was -1.57% in [1]; 0.8% in [2]; 2.92% in [3]; 1.93% in assay [4]; 5.37% in assay [5]; 2.95% in assay [6]. Moreover, the inhibition in [7] was -0.54%; in assay [8] it was 1.19%; in [9] it was -0.96%; in [10] it was 0.37%; in [11], 0.54%; in [12] it was -0.56%. Further, the inhibition is 2.88% in assay [13]; 0.66% in assay [14]; -0.77% in assay [15]; 1.65% in [16]; 0.01% in [17]; -1.37% in [18]. The inhibition is 0.6% in [19] and -0.53% in assay [20].
